Results as given in PubChem BioAssay (NCI).
The panel holds about 83,000 compounds, 20% with a hit somewhere; the sample as a whole holds those more often.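 Note: values are percent growth. 100 is the growth of untreated cells, values between 100 and 0 indicate rising inhibition; between -100 and 0 indicates cell death.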 Values without a mark were called inactive. Active and inactive are the calls of the source. The calls were made as follows: active = growth percent below 10; inactive = the rest.

What was measured:
Experiment in all cases: NCI-60 one-dose screen, 48 h (100 = growth as untreated, 0 = no growth, -100 = all killed)
Settings in all cases: 10 µM unless noted
DU-145 prostate = test system: DU-145 prostate
K-562 leukemia = test system: K-562 leukemia
MALME-3M melanoma = test system: MALME-3M melanoma
MDA-MB-231 breast = test system: MDA-MB-231 breast
RXF 393 renal = test system: RXF 393 renal
SF-268 CNS = test system: SF-268 CNS
SF-295 CNS = test system: SF-295 CNS
SF-539 CNS = test system: SF-539 CNS
UACC-257 melanoma = test system: UACC-257 melanoma
M14 melanoma = test system: M14 melanoma

| SMILES | growth (DU-145 prostate) | growth (K-562 leukemia) | growth (MALME-3M melanoma) | growth (MDA-MB-231 breast) | growth (RXF 393 renal) | growth (SF-268 CNS) | growth (SF-295 CNS) | growth (SF-539 CNS) | growth (UACC-257 melanoma) | growth (M14 melanoma) |
| --- | --- | --- | --- | --- | --- | --- | --- | --- | --- | --- |
| CC(=O)CCS(=O)c1ccccc1 (stereo not drawn) | 103% | 98.9% | 97.2% | 106% | 99.7% | 94.9% | 97.6% | 113% | 99.5% | 105% |
| Nc1ccc(N=Nc2ccccc2)c2cc(S(=O)(=O)O)ccc12 | 110% | 104% | 107% | 109% | 97.2% | 98.8% | 103% | 101% | 97% | 103% |
| O=C1CCNC1 | 103% | 108% | 108% | 101% | 105% | 111% | 108% | 102% | 95.8% | 105% |
| CCCCCCCCCCCCCCCCCC1=NCCN1CCNC(C)=O | 69.7% | 26.4% | 98.9% | 66.3% | 99% | 88.7% | 108% | 86.8% | 108% | 101% |
| CC(=O)Nc1nc(C)c(C(=O)NN)s1 | 105% | 67.3% | 120% | 99% | 104% | 95.2% | 133% | 91.3% | 108% | 113% |
| CCC(C)CC(N)O (stereo not drawn) | 114% | 108% | 130% | 116% | 91.8% | 108% | 99.4% | 107% | 102% | 103% |
| CCn1cnc(C[C@H](NC(=O)[C@@H](NC(=O)Nc2cc(C(F)(F)F)cc(C(F)(F)F)c2)C(C)(C)C)C(=O)OC)c1 | -95.1% [100 µM] (active) | -47% [100 µM] (active) | -82.5% [100 µM] (active) | -93.6% [100 µM] (active) | -83.7% [100 µM] (active) | -89.2% [100 µM] (active) | -88.6% [100 µM] (active) | -93.4% [100 µM] (active) | -96.2% [100 µM] (active) | -90.8% [100 µM] (active) |
| OCCN1CCN(CC/C=C2/c3ccccc3Sc3ccc(C(F)(F)F)cc32)CC1 | 82.7% | 6.74% (active) | 69% | 80.7% | 59.6% | 70.7% | 88.7% | 87.6% |  | 58.5% |
| COc1ccc(-c2nc(SCC(C)C)nc(Nc3ccc(C(=O)O)cc3)c2C#N)cc1 | 88.7% | 89% | -57.7% (active) | 109% | 83.1% | 91% | 75.9% | 97.1% | 96.9% | 93% |
| BrCCCOc1ccc(Oc2ccc(OCCCBr)cc2)cc1 | 116% | 109% | 117% | 104% | 80.8% | 111% | 116% | 113% | 90.4% | 102% |
| Clc1ccc(N/N=C(\c2ccccc2)c2ccccn2)nc1 | 22.7% | 7.96% (active) | 20% | 37% | 24.6% | 10.5% | 1.66% (active) | -0.842% (active) | -7.64% (active) | -6.53% (active) |
| CCS(=O)(=O)N[C@@H]1O[C@H](COC(C)=O)C(OC(C)=O)[C@H](OC(C)=O)C1OC(C)=O (stereo partly drawn) | 105% | 99.4% | 115% | 110% | 88.1% | 94.4% | 111% | 95.1% |  | 109% |
| COC(=O)c1ccc(C(=Nc2ccc(N(C)C(=O)CN3CCN(C)CC3)cc2)c2c(O)[nH]c3ccc(C(=O)OC)cc23)cc1 | 38.2% | 7.19% (active) | -14.7% (active) | 49.2% | 17.7% | 32.8% | 44.4% | 23.3% | 67.7% | 28.7% |
| CC(=O)c1ccc2c(c1)c1ccccc1n2C | 104% | 86.7% | 105% | 102% | 94.7% | 101% | 85.8% | 108% | 104% | 106% |
